# Bioassay records as filed in PubChem.
# Many of the other results were omitted from the sample, so hits are more common in it than they were.
# KDM5B inh: KDM5B demethylase inhibition; KDM5B demethylase, FDH-coupled NADH fluorescence (FDH is formaldehyde dehydrogenase); AID 1347165; Q9UGL1; 220,000 tested, 2.6% active; Potency, µM (doses to about 57.7 µM), actives largely listed as inhibitors; active = well fitted inhibition curve with a large enough effect; also: 0% is about no effect; nearly all actives have a fitted effect of over 70% in size
# Target sequence (Q9UGL1 whole entry, looked up): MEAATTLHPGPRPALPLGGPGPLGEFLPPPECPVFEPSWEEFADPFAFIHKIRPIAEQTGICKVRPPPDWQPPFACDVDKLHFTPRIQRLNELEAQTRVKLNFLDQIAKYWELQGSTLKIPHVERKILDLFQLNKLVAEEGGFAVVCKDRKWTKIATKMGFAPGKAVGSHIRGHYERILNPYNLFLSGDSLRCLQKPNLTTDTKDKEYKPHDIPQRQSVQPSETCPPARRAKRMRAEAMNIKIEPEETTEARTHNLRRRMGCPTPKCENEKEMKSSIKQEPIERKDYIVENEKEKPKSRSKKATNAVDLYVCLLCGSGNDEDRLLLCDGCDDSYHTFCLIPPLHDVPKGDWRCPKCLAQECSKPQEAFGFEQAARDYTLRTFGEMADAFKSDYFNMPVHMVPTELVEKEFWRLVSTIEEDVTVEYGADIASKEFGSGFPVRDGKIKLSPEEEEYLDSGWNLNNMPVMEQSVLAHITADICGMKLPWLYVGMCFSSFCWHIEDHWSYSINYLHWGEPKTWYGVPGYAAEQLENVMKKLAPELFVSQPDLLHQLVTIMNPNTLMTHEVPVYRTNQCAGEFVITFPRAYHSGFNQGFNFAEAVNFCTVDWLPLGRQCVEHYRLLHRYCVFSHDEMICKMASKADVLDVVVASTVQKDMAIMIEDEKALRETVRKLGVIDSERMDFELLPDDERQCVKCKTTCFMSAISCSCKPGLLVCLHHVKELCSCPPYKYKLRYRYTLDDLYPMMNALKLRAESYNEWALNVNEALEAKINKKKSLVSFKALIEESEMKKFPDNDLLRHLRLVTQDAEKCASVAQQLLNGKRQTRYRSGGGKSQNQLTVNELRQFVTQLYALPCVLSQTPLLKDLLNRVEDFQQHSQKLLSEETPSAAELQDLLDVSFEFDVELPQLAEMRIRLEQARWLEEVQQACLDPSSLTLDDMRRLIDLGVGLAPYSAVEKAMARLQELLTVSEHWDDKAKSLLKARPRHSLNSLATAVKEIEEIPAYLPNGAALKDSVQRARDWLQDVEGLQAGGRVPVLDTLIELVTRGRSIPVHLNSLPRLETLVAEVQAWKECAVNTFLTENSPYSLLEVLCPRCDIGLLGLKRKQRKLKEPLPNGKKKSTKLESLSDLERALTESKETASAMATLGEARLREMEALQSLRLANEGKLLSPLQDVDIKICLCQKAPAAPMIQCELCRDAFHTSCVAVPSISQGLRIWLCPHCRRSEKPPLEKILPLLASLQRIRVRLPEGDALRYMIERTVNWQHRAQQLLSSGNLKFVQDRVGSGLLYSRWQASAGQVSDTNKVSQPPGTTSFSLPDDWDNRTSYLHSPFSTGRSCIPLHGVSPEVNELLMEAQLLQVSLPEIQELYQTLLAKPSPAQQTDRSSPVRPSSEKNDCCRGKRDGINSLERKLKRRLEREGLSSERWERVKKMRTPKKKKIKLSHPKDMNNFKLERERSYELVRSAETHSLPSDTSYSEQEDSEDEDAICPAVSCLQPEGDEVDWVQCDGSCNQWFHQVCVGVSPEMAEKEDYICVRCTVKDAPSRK
#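 qHTS format, multiple compound concentrations. Buffer 50 mM HEPES pH 7.5/0.01% Tween-20; 200 nM KDM5BΔAP final; 10 min compound preincubation; substrate-mix levels 12.5 µM peptide, 25 µM α-KG, 0.25 mM NAD⁺; 30 min RT; ΔRFU.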
# * hit, by the source's call; i = inactive. Potency is read from the fitted curve at half-maximal effect.
SMILES,KDM5B inh
O=C(Cc1n[nH]c(=O)c2ccccc12)Nc1ccccc1,i
O=C(c1ccccc1-c1ccccc1F)N(Cc1cccnc1)C1CC1,i
CCCOc1nccnc1NC1CCN(C(=O)c2ccsc2)CC1,28.2µM*
Cc1ccc(-c2cnc(CCC(=O)Nc3c(C)cccc3C(C)C)o2)cc1,i
COc1ccc(C(=O)/C=C/c2cccs2)c(OC(=O)c2ccco2)c1,i
COc1cccc(/C=C(\C#N)c2nc3ccccc3[nH]2)c1O,i
COc1cc(CC(=O)Oc2ccccc2Br)cc(OC)c1OC,i
COC1CCCN(c2ncccc2-c2cc(-c3ccccc3)nc3c(C)noc23)C1 (centres undefined),39.8µM*
Cc1ccc(-c2nnc([C@H]3CCN(C(=O)Nc4ccc(F)cc4)C3)o2)cc1,i
C=CCNC(=O)c1cc2cc(Cl)ccc2nc1C,i
CNC(NC(=O)c1ccc(F)cc1)C(Cl)(Cl)Cl (centres undefined),i
Cc1nn2c(c1-c1ccccc1Oc1ccccc1)N(Cc1ccccc1O)CCC2,28.2µM*
Cc1cc(/C=C/c2nc3c(ccc4ccccc43)s2)cc(C)c1O,i
CN(C)S(=O)(=O)c1cccc(C(=O)NCC2COc3ccccc3O2)c1 (centres undefined),i
CCCOc1ccc(OCC(=O)NC2CCc3ccccc32)cc1 (centres undefined),i
COc1ccc(CCNC(=O)C2CCN(c3nc4ccc(Cl)cc4[nH]3)CC2)cc1OC,i
CC(C)CCNC(=O)c1ccc(-c2ccc(N3CCSCC3)nc2)cc1,22.4µM*
O=C(c1cc(=O)c2cc(Cl)ccc2o1)N1CCC1,i
CCN(CC)Cc1nnc2cc(-c3nc(-c4ccccc4)no3)ccn12,20µM*
COC1CCCN(c2cc(-c3cccnc3)nc3c(C)noc23)C1 (centres undefined),i
CCCCNC(=S)Nc1cccc(C(F)(F)F)c1,i
COc1ccc(CCNC(=O)CCn2ccn3nc4c(c3c2=O)CCCC4)cc1OC,i
CC(C)(C)c1ccc(C(=S)NCCCN2CCCC2=O)cc1,i
Cc1ccc(/C=N/NC(=O)c2csc3ccccc23)s1,i
COc1ccc(-c2cc(C(=O)N(Cc3ccc(Cl)cc3)Cc3ccco3)no2)cc1,i
SMILES,KDM5B inh
O=C(NCc1ccc(F)cc1)c1ccc2nccn2c1,28.2µM*
O=S(=O)(c1ccc(C(F)(F)F)cc1)N1CCCN(c2ccc(C(F)(F)F)cn2)CC1,i
NC(=O)Cc1csc(NC(=O)CCc2ncc(-c3ccc(F)cc3)o2)n1,i
Cc1ccc(NC2(c3nnnn3-c3cccc(C)c3)CCCCC2)cc1,i
FC(F)(F)c1ccc(/C=N/Nc2ccc(Cl)cc2)cc1,i
O=C(CNc1cc(S(=O)(=O)N2CCCCC2)ccc1N1CCCCC1)Nc1ccc(F)cc1,i
Cc1cc(C(=O)N[C@@H]2CCOC[C@H]2OCC(=O)O)sc1-c1ccccc1,25.1µM*
O=[S+]1([O-])NC2(CCCN(Cc3ccccc3C(F)(F)F)C2)CNc2ccccc21 (centres undefined),i
CN(C)c1ccc(-c2noc([C@@H]3CCCN3Cc3cnc4ccccc4c3)n2)cn1,28.2µM*
Cc1ccc(NC(=O)c2ncoc2-c2ccco2)cc1,i
Cc1ccc(S(=O)(=O)NC2CCN(C(=O)Cc3ccc(F)cc3)CC2)cc1,i
COC(=O)CNC(=O)C1CCc2nnc(C3CCN([S+](=O)([O-])c4ccccc4)CC3)n21 (centres undefined),i
C=CCNC(=O)c1ccc2cc[nH]c2n1,44.7µM*
OCC1(Cc2ccccc2)CCCN(Cc2cnn(-c3cccc(Cl)c3)c2)C1 (centres undefined),i
CCn1nccc1C(=O)N1CCC2(CC1)CCC(O)(CN(C)C)CC2,20µM*
CCSCCNC(=O)c1c(C)noc1-c1ccc(OC)cc1,i
CC(O)CNC(=O)NCCc1ccc(S(N)(=O)=O)cc1 (centres undefined),i
Cc1ccc2oc(C(=O)N[C@H]3COC[C@H]3Cc3cc(C)no3)c(C)c2c1,15.8µM*
Cc1cccc(Nc2nc3ccccc3nc2NS(=O)(=O)c2cccc(Cl)c2)c1,i
N#C/C(=C\c1cn(CC(=O)NCc2ccco2)c2ccccc12)C(=O)N1CCCC1,i
CC1CCN(C(=O)c2cc(-c3ccncc3)nc3ccccc23)CC1,i
CNC(=O)c1ccc(I)cc1,i
O=C(NCCC1=CCCCC1)C1CCN(C(=O)N2CC3CC(C2)[C@H]2CCCC(=O)N2C3)CC1 (some centres undefined),i
O=C(NC1CC1)c1cc(-c2ccccn2)nc2cc(F)ccc12,i
COCCn1c(CNC(=O)c2ccc(C)cc2)nc2cccnc21,i
SMILES,KDM5B inh
O=C(C1CCOCC1)N1CCC(Oc2cnc3c(ccn3-c3cncnc3)c2)CC1,i
Cc1ccc(/C=N\NC(=O)c2ccc(C)cc2)cc1,i
CCCCC1CCCN1C(=O)c1coc(COc2cccc(F)c2F)n1 (centres undefined),i
Cn1cc(-c2cccc(CCOc3cnc4c(ccn4CC(=O)O)c3)c2)cn1,39.8µM*
Cc1cc(N2CCCCCC2)n2nc(Cc3ccccc3)nc2n1,i
O=C(CSc1nc2ccc(NC(=O)c3ccc(Cl)cc3)cc2s1)NC1CCCCC1,i
CCN(CCC(F)(F)F)C(=O)c1cc2cccc([N+](=O)[O-])c2[nH]1,i
O=C(Cc1ccccc1)NCc1ccnc2[nH]ccc12,i
Cc1oc(-c2ccccc2)nc1Cn1ccn2nc3c(c2c1=O)CCCC3,28.2µM*
CN(CC(=O)OCc1coc(-c2cccs2)n1)S(=O)(=O)c1ccc(Cl)cc1,i
O=C(NCC1COCCO1)c1ccc(CN2CCC(N3CCCC3)CC2)[nH]c1=O (centres undefined),28.2µM*
O=C(CSc1nnc(-c2ccc(F)cc2)n1CC1CCCO1)Nc1ccc(CN2CCCC2)cc1 (centres undefined),i
CN(Cc1cccc(Cl)c1Cl)C(=O)c1ccccc1NS(C)(=O)=O,i
c1ccc(-c2ccnc(NCC(c3ccncc3)N3CCOCC3)n2)nc1 (centres undefined),i
CCn1cc(C(=O)n2nc(C)cc2C)c(S(=O)(=O)N2CCN(c3cccc(Cl)c3)CC2)n1,i
CC(C)c1nc2c(c(-c3ccc(O)cc3)n1)CN(C(=O)Nc1ccc(Cl)cc1)CC2,i
Cc1cc(C(F)F)nn1Cc1nc2c3c4c(sc3ncn2n1)CCCC4,i
Cc1ccc(NC(=O)COC(=O)C2(c3ccccc3F)CCCC2)c([N+](=O)[O-])c1,i
O=C1NCc2ccccc2CC12CCCN(Cc1ccc(O)cc1)C2 (centres undefined),i
Cn1cccc1CN1CCC2(CC1)CN(c1ncccn1)CC2CO (centres undefined),31.6µM*
COc1cccc(/C=C(/C#N)c2ccc(C(F)(F)F)cn2)c1,i
O=C(Cn1ccn2nc(-c3ccc(F)cc3)c(CO)c2c1=O)Nc1cc(F)ccc1Cl,i
COc1ccc(-n2nc(C)c3c2NC(=O)CC3c2ccccc2OCC(C)C)nn1 (centres undefined),i
Nc1nc(-c2cc3ccccc3o2)cs1,i
NC(=S)Nc1cccc2ncccc12,i
CCCCCCOc1ccc2c(C)c(CCC(C)C)c(=O)oc2c1,i
O=C(Nc1ccccc1CCc1ccccn1)C1CCN(c2cnn(Cc3ccccc3)c(=O)c2)C1 (centres undefined),i
